Values joined by “and” are separate entries in the source; they are usually repeats but may differ in a detail not shown here. Identical values can stand only once.
How the values were obtained:
[1] = target: Tyrosine-protein kinase CSK (Homo sapiens) (UniProt P41240); details: at 1 µM;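 note: each value is an averaged inhibition reading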
[2] = target: T1, Discoidin domain-containing receptor 2 (Homo sapiens) (UniProt Q16832); details: at 0.1 µM
T1 sequence (whole entry): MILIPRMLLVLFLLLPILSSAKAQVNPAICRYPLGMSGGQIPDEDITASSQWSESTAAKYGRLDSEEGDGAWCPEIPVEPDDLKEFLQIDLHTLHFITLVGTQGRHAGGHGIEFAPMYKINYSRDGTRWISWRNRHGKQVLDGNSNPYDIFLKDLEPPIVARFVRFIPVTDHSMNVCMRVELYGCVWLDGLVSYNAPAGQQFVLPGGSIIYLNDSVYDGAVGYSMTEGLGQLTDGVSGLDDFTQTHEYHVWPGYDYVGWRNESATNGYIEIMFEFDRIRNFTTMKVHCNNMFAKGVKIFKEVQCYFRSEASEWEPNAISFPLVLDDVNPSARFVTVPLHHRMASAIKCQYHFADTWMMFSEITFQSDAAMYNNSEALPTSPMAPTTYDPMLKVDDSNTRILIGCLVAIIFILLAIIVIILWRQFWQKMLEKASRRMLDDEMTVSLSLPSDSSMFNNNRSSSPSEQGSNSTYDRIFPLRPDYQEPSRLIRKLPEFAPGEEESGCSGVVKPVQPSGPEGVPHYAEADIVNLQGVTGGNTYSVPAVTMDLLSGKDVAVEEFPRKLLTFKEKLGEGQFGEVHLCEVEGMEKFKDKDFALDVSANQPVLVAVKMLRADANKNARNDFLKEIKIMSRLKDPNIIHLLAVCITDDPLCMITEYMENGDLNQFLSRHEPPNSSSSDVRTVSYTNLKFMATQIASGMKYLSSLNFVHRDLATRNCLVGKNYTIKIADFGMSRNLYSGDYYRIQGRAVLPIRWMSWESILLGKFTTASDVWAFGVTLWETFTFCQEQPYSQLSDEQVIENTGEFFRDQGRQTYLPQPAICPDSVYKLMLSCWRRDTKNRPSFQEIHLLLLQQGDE

[3] = target: T1, Discoidin domain-containing receptor 2 (Homo sapiens); details: at 1 µM
[4] = target: Epidermal growth factor receptor (Homo sapiens) (UniProt P00533); details: at 0.1 µM
[5] = target: Epidermal growth factor receptor (Homo sapiens) (UniProt P00533); details: at 1 µM
[6] = system: Epidermal growth factor receptor (Homo sapiens), P00533 [L858R]; details: at 0.1 µM
[7] = system: Epidermal growth factor receptor (Homo sapiens), P00533 [L858R]; details: at 1 µM
[8] = system: Epidermal growth factor receptor (Homo sapiens), P00533 [L861Q]; details: at 0.1 µM
[9] = system: Epidermal growth factor receptor (Homo sapiens), P00533 [L861Q]; details: at 1 µM
[10] = system: Epidermal growth factor receptor (Homo sapiens), P00533 [T790M]; details: at 0.1 µM
[11] = system: Epidermal growth factor receptor (Homo sapiens), P00533 [T790M]; details: at 1 µM
[12] = system: Epidermal growth factor receptor (Homo sapiens), P00533 [L858R,T790M]; details: at 0.1 µM
[13] = system: Epidermal growth factor receptor (Homo sapiens), P00533 [L858R,T790M]; details: at 1 µM
[14] = target: Ephrin type-A receptor 2 (Homo sapiens) (UniProt P29317); details: at 0.1 µM
[15] = target: Ephrin type-A receptor 2 (Homo sapiens) (UniProt P29317); details: at 1 µM
[16] = target: T2, Ephrin type-A receptor 3 (Homo sapiens) (UniProt P29320); details: at 0.1 µM
T2 sequence (whole entry): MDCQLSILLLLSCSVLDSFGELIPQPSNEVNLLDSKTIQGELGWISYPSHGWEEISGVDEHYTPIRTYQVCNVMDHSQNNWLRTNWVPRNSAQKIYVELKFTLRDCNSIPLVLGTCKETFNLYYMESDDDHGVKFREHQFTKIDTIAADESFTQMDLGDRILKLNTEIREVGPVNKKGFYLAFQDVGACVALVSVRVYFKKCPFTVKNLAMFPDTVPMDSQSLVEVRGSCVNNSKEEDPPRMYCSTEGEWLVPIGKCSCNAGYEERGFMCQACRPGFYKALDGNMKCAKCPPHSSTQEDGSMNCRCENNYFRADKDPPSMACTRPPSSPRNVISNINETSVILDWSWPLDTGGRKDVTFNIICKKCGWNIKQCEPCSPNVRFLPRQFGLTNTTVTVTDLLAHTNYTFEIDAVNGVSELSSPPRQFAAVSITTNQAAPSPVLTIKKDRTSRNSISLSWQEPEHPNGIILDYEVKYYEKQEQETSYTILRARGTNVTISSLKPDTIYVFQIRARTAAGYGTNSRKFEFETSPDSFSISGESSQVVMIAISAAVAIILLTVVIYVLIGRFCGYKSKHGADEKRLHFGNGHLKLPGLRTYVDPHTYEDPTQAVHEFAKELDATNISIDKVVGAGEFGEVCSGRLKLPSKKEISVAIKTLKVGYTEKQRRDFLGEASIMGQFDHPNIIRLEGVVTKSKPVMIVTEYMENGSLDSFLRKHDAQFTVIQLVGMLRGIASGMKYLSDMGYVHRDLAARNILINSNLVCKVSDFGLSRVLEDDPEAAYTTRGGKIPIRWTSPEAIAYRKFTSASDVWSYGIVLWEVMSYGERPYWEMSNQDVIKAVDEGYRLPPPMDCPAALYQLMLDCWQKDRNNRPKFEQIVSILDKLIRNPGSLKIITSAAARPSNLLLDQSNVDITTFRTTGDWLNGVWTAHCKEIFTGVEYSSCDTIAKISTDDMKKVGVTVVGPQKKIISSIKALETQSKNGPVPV

[17] = target: T2, Ephrin type-A receptor 3 (Homo sapiens); details: at 1 µM
[18] = target: Ephrin type-A receptor 4 (Homo sapiens) (UniProt P54764); details: at 0.1 µM
[19] = target: Ephrin type-A receptor 4 (Homo sapiens) (UniProt P54764); details: at 1 µM
[20] = target: T3, Ephrin type-B receptor 2 (Homo sapiens) (UniProt P29323); details: at 0.1 µM;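 note: reported as mean inhibition of EPHB2, from the GSK PKIS dataset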
T3 sequence (whole entry): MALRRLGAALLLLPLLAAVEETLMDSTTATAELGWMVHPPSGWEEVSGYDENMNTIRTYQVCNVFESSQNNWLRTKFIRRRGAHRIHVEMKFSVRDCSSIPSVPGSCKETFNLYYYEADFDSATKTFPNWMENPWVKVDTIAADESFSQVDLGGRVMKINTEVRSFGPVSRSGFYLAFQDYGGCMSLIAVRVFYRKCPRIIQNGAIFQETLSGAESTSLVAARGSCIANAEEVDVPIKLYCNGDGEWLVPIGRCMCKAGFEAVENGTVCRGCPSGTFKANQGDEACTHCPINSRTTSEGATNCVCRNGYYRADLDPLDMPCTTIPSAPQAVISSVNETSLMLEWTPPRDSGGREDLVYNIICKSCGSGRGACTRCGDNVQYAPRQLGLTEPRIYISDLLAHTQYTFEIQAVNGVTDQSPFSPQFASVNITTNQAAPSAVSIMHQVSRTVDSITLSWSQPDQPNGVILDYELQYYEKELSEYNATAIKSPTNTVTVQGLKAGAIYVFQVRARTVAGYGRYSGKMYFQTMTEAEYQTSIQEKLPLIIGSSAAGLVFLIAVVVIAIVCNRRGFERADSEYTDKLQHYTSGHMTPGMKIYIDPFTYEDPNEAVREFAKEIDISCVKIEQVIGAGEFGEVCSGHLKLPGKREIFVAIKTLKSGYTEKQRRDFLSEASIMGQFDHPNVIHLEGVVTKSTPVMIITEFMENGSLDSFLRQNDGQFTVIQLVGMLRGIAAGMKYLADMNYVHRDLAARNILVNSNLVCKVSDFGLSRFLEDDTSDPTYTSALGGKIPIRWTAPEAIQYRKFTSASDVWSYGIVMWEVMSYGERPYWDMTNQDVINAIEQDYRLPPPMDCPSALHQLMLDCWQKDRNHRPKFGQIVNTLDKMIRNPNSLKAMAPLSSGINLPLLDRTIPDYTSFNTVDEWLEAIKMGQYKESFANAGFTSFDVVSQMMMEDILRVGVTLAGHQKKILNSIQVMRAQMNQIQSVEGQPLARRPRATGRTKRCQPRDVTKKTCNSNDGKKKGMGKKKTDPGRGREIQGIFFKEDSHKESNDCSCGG

Epidermal growth factor receptor (Homo sapiens), P00533 [T790M], sequence (P00533 whole entry T790M): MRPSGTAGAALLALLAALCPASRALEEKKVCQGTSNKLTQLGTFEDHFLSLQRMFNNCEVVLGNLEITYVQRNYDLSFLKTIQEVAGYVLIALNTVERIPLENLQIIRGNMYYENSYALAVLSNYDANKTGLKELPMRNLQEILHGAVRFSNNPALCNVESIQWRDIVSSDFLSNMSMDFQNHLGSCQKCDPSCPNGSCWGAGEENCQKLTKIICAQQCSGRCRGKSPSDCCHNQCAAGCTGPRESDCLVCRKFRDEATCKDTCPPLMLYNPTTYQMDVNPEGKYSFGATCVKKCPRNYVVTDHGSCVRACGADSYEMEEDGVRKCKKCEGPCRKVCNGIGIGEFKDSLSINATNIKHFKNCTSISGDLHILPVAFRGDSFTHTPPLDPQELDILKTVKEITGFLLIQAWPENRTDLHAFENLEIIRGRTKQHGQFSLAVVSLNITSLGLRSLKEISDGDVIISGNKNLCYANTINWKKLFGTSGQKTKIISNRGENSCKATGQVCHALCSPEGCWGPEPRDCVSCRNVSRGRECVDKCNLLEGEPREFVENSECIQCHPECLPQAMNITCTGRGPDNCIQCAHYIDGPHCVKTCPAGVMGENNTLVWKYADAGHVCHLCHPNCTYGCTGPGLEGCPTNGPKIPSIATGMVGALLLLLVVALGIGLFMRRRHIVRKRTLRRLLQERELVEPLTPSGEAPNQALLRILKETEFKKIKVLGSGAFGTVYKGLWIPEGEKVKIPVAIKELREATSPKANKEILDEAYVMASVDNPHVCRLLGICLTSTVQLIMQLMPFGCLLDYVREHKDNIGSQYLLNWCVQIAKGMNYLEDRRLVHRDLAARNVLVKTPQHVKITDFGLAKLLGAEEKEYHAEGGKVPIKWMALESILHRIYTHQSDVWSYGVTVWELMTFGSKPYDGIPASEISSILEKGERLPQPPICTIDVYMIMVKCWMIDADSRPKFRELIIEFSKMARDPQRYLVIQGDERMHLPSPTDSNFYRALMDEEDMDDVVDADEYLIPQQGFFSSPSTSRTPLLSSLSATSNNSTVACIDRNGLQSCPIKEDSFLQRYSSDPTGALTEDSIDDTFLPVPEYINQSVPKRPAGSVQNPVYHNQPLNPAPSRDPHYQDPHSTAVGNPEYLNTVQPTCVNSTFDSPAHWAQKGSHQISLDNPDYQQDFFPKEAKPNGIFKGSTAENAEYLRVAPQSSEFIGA
Epidermal growth factor receptor (Homo sapiens), P00533 [L858R], sequence (P00533 whole entry L858R): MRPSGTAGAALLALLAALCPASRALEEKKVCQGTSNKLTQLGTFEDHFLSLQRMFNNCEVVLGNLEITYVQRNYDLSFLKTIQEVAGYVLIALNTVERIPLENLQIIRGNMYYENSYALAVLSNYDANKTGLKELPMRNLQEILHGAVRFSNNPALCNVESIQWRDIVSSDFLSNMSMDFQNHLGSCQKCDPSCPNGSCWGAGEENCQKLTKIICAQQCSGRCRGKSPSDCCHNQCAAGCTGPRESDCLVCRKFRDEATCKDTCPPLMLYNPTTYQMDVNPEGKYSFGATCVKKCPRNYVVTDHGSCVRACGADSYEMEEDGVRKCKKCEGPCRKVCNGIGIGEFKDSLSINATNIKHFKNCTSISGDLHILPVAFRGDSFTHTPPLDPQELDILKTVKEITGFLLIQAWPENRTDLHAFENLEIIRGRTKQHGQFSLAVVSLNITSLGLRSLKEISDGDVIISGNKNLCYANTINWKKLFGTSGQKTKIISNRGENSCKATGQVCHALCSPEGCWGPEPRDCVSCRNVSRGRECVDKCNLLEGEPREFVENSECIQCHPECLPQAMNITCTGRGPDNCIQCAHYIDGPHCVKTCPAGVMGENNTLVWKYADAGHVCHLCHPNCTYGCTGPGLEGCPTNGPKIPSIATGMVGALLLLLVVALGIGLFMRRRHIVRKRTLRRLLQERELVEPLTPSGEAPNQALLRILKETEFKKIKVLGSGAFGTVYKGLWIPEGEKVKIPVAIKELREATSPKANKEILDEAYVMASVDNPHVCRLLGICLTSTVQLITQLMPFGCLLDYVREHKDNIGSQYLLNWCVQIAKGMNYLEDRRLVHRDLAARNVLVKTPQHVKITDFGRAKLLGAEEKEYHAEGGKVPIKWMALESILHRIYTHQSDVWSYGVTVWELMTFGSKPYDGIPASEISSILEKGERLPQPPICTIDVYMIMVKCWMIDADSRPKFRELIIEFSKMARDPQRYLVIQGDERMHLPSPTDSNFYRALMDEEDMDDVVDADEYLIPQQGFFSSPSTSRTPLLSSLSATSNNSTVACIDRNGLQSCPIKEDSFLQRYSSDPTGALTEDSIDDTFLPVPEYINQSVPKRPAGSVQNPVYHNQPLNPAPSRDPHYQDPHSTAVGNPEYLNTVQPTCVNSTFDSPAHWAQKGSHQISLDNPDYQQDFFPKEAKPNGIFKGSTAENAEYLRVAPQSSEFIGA
Ephrin type-A receptor 2 (Homo sapiens), sequence (P29317 whole entry): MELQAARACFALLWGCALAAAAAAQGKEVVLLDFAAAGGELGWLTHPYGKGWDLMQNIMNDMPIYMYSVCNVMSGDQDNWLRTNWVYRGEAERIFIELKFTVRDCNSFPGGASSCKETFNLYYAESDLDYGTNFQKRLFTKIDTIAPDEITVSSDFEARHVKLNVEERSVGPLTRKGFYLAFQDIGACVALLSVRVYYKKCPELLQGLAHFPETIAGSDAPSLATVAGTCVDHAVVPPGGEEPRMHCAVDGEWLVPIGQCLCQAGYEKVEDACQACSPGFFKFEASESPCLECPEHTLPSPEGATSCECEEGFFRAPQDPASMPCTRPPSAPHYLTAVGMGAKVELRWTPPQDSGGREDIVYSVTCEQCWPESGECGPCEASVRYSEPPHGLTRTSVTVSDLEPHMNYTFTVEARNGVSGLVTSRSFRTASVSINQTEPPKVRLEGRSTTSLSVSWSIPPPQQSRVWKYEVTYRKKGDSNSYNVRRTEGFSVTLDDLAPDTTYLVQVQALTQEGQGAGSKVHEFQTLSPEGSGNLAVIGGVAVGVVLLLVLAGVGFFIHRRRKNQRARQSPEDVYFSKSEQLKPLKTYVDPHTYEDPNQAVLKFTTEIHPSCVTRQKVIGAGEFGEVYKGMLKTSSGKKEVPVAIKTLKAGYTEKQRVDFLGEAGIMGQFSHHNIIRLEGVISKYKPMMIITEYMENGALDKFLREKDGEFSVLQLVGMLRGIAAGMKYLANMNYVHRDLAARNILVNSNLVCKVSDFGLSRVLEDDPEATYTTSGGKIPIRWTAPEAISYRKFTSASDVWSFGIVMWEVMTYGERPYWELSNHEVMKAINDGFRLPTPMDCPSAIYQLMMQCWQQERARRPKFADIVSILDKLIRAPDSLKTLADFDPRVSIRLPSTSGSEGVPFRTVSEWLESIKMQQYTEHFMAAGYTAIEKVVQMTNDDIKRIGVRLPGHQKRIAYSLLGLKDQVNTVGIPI
Tyrosine-protein kinase CSK (Homo sapiens), sequence (P41240 2-450 limits assumed): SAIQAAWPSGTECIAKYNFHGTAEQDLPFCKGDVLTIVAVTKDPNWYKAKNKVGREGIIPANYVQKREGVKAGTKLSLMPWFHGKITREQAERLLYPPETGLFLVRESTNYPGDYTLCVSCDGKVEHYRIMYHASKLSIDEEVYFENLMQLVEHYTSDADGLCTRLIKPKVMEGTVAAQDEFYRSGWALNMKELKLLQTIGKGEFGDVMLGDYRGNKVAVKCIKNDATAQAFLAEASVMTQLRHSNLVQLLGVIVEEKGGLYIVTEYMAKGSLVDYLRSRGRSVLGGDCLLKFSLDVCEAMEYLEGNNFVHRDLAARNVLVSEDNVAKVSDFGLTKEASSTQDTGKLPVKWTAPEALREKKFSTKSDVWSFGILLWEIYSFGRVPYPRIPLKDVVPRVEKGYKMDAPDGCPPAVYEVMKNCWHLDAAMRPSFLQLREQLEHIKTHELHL
Ephrin type-A receptor 4 (Homo sapiens), sequence (P54764 whole entry): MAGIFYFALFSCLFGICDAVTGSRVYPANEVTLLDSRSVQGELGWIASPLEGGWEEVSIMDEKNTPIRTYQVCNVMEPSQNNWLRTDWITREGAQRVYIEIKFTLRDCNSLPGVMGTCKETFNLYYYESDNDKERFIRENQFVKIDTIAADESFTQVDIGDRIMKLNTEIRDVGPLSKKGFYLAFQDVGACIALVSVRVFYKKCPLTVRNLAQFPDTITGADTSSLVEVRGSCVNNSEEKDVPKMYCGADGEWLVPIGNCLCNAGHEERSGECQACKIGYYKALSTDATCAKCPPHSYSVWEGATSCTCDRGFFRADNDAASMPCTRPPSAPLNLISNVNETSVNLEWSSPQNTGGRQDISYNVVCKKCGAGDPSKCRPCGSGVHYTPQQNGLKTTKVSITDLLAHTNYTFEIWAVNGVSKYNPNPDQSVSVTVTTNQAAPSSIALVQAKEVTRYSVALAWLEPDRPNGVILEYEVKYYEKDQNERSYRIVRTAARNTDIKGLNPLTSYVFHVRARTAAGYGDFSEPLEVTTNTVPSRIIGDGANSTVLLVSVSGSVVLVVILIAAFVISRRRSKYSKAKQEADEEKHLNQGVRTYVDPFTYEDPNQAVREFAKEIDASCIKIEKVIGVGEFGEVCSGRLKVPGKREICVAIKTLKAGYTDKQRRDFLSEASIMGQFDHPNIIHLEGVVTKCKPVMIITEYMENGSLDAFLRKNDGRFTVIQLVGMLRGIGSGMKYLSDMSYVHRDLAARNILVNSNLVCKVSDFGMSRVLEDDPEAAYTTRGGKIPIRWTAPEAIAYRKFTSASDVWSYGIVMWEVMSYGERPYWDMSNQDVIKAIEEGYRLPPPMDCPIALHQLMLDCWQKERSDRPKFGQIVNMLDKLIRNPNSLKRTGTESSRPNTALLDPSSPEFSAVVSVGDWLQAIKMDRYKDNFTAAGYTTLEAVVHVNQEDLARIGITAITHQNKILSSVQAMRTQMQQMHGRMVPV

Compound | inhibition [1] | inhibition [2] | inhibition [3] [%] | inhibition [4] | inhibition [5] | inhibition [6] | inhibition [7] | inhibition [8] | inhibition [9] | inhibition [10] | inhibition [11] | inhibition [12] | inhibition [13] | inhibition [14] | inhibition [15] | inhibition [16] | inhibition [17] | inhibition [18] | inhibition [19] | inhibition [20]
COc1c(C(N)=O)cc(-c2ccc(Cl)cc2)cc1-c1ccc(S(N)(=O)=O)cc1 | 4.45% | 1.62% | 2.64 | 1.55% | 2.79% | 2.2% | 8.48% | 2.27% | 5.74% | 1.41% | 3.77% | -1.73% | 0.63% | 1.79% | 1.53% | 3.06% | 4.11% | 8.42% | 10.1% | 8.67%
NS(=O)(=O)c1ccc(N/N=C2\C(=O)Nc3ccc(C(=O)NCc4ccncc4)cc32)cc1 | 7.78% | -0.45% | 3.57 | -0.63% | 5.5% | 6.1% | 4.21% | 4.5% | 4.52% | 2.35% | 5.2% | 0.1% | 2.72% | 1.72% | 1.75% | 4.4% | 3.58% | 8.7% | 15% | 4.03%
Nc1nccc(-c2c(-c3ccc(F)cc3)ncn2C2CCNCC2)n1 | -3.76% and 3.13% | -1.68% and 1.35% | 0.32 | -0.4% and 2.01% | 5.66% and 6.46% | -0.59% and 2.85% | 6.1% and 10.9% | -3.23% and 1.91% | 1.42% and 4.42% | -2.84% and -2.65% | -1.82% and -1.43% | -3.77% and -2.58% | -3.38% and 2.32% | -1.11% and -2.31% | -3.3% and -3.19% | -5.79% and -0.55% | -3.63% and 1.63% | -7.34% and 0.75% | -6.76% and 4.23% | -3.07% and 5.6%
CNC(=O)c1ncccc1Nc1nc(Nc2cc3c(cc2OC)CCCN3C(=O)CN(C)C)nc2[nH]ccc12 | 2.18% | 2.33% | 3.8 | 1.65% | 7.76% | 4.57% | 22.4% | 4.79% | 7.78% | 13.2% | 54.4% | 43.7% | 80.5% | 0.62% | 0.22% | 5.44% | 5.06% | 7.88% | 7.89% | 8.66%
CS(=O)(=O)Nc1ccc(-c2ccc3c(NC(=O)C4CC4)n[nH]c3c2)cc1 | 0.41% | 1.42% | 0.51 | -0.2% | 2.27% | 2.52% | -0.4% | 2.28% | -2.37% | 2.21% | 0.23% | 0.3% | 0.93% | 2.88% | 1.54% | 5.15% | 4.1% | 5.41% | 1.08% | 9.15%
CNC(=O)c1sc(-n2cnc3cc(OC)c(OC)cc32)cc1OCc1ccccc1C(F)(F)F | 7.18% | 2.3% | 2.7 | -0.83% | 2.09% | 0.74% | -0.13% | 1.16% | 1.23% | 0.64% | 0.02% | 0.49% | 1.43% | 2.6% | 2.61% | 3.26% | 7.45% | 7.55% | 13.2% | 5.44%

Reference: ChEMBL document CHEMBL1961873, “Compounds: GSK PKIS; Assays: Nanosyn kinase panel” (2012)
